Source: PubChem BioAssay AID1159580 (chemical genetic matrix, 2015)
Among all 5,500 compounds or so, about 2,000 (36%) were called active. Not shown: some 18% with an inconclusive outcome. Cut-off read from the data, not from the text of the source: active = normalized growth mostly below about 0.91 (no sharp cut-off); inconclusive = no clear call, values can overlap the other calls; inactive = mostly above about 0.92. The list shows a part of the results.

Experiment: chemical genetic growth profiling, strain panel (AID 1159580);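 note: tested at 20 µM; growth read once vehicle control cultures reached saturation at 30 °C; 1 = growth at the plate median or of vehicle wells; lower values mean less growth of the strain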
Conditions: growth OD

Measured: normalized growth

CC(C)(Oc1ccc(CCNC(=O)c2ccc(Cl)cc2)cc1)C(=O)O
inactive: S. cerevisiae deletion strains, locus YJR075W, strain HOC1, stronger effect = lower value 1.02 | S. cerevisiae deletion strains, locus YKL009W, strain mrt4, stronger effect = lower value 1.02 | S. cerevisiae deletion strains, locus YKL068W, stronger effect = lower value 1.01 | S. cerevisiae deletion strains, locus YKL085W, strain MDH1 (second series), stronger effect = lower value 1.03 | S. cerevisiae deletion strains, locus YKL085W, strain MDH1, stronger effect = lower value 1.03 | S. cerevisiae deletion strains, locus YKL160W, strain elf1, stronger effect = lower value 0.961 | S. cerevisiae deletion strains, locus YKL190W, strain CNB1, stronger effect = lower value 1.01 | S. cerevisiae deletion strains, locus YKR001C, strain vps1, stronger effect = lower value 1.02 | S. cerevisiae deletion strains, locus YKR026C, strain gcn3, stronger effect = lower value 0.991 | S. cerevisiae deletion strains, locus YKR091W, strain srl3, stronger effect = lower value 0.996 | S. cerevisiae deletion strains, locus YLL001W, strain dnm1, stronger effect = lower value 0.975 | S. cerevisiae deletion strains, locus YLL026W, stronger effect = lower value 0.995 | S. cerevisiae deletion strains, locus YLL041C, strain sdh2, stronger effect = lower value 0.98 | S. cerevisiae deletion strains, locus YLR027C, strain aat2, stronger effect = lower value 0.977 | S. cerevisiae deletion strains, locus YLR039C, strain RIC1, stronger effect = lower value 1.03 | S. cerevisiae deletion strains, locus YLR058C, strain SHM2, stronger effect = lower value 1.01 | S. cerevisiae deletion strains, locus YLR102C, strain apc9, stronger effect = lower value 1.01 | S. cerevisiae deletion strains, locus YLR113W, strain HOG1, stronger effect = lower value 0.943 | S. cerevisiae deletion strains, locus YLR221C, strain rsa3, stronger effect = lower value 0.997 | S. cerevisiae deletion strains, locus YLR258W, strain gsy2, stronger effect = lower value 0.972 | S. cerevisiae deletion strains, locus YLR262C, strain YPT6 (second series), stronger effect = lower value 1.01 | S. cerevisiae deletion strains, locus YLR262C, strain YPT6, stronger effect = lower value 1.02 | S. cerevisiae deletion strains, locus YLR268W, strain sec22, stronger effect = lower value 1.01 | S. cerevisiae deletion strains, locus YLR320W, strain mms22, stronger effect = lower value 0.978 | S. cerevisiae deletion strains, locus YLR330W, strain CHS5, stronger effect = lower value 1.01 | S. cerevisiae deletion strains, locus YLR342W, strain FKS1 (second series), stronger effect = lower value 1.05 | S. cerevisiae deletion strains, locus YLR342W, strain FKS1, stronger effect = lower value 0.978 | S. cerevisiae deletion strains, locus YLR357W, strain rsc2, stronger effect = lower value 0.951 | S. cerevisiae deletion strains, locus YLR370C, strain arc18, stronger effect = lower value 0.983 | S. cerevisiae deletion strains, locus YLR371W, strain rom2, stronger effect = lower value 1.02 | S. cerevisiae deletion strains, locus YLR384C, strain iki3, stronger effect = lower value 0.972 | S. cerevisiae deletion strains, locus YLR418C, strain cdc73, stronger effect = lower value 1.06 | S. cerevisiae deletion strains, locus YML016C, strain PPZ1, stronger effect = lower value 1.02 | S. cerevisiae deletion strains, locus YML032C, strain rad52, stronger effect = lower value 1.01 | S. cerevisiae deletion strains, locus YML120C, strain ndi1, stronger effect = lower value 1.03 | S. cerevisiae deletion strains, locus YML124C, strain tub3, stronger effect = lower value 1.01 | S. cerevisiae deletion strains, locus YMR058W, strain fet3, stronger effect = lower value 0.995 | S. cerevisiae deletion strains, locus YMR078C, strain ctf18, stronger effect = lower value 1.01 | S. cerevisiae deletion strains, locus YMR125W, strain sto1, stronger effect = lower value 0.986 | S. cerevisiae deletion strains, locus YMR129W, stronger effect = lower value 0.982 | S. cerevisiae deletion strains, locus YMR205C, strain PFK2, stronger effect = lower value 0.977 | S. cerevisiae deletion strains, locus YMR223W, strain ubp8, stronger effect = lower value 1.01 | S. cerevisiae deletion strains, locus YMR231W, strain pep5, stronger effect = lower value 0.994 | S. cerevisiae deletion strains, locus YMR307W, strain GAS1, stronger effect = lower value 1.04 | S. cerevisiae deletion strains, locus YNL067W, strain RPL9B, stronger effect = lower value 1.01 | S. cerevisiae deletion strains, locus YNL071W, strain lat1, stronger effect = lower value 0.994 | S. cerevisiae deletion strains, locus YNL128W, strain TEP1, stronger effect = lower value 1.04 | S. cerevisiae deletion strains, locus YNL153C, strain GIM3, stronger effect = lower value 1.02 | S. cerevisiae deletion strains, locus YNL183C, strain NPR1, stronger effect = lower value 0.937 | S. cerevisiae deletion strains, locus YNL209W, strain ssb2, stronger effect = lower value 0.98 | S. cerevisiae deletion strains, locus YNL233W, strain BNI4, stronger effect = lower value 1.01 | S. cerevisiae deletion strains, locus YNL248C, strain rpa49, stronger effect = lower value 0.986 | S. cerevisiae deletion strains, locus YNL250W, strain rad50, stronger effect = lower value 1.02 | S. cerevisiae deletion strains, locus YNL271C, strain bni1, stronger effect = lower value 1.02 | S. cerevisiae deletion strains, locus YNL298W, strain CLA4, stronger effect = lower value 1.02 | S. cerevisiae deletion strains, locus YNL307C, strain MCK1, stronger effect = lower value 1.03 | S. cerevisiae deletion strains, locus YNL322C, strain KRE1 (second series), stronger effect = lower value 0.978 | S. cerevisiae deletion strains, locus YNL322C, strain KRE1, stronger effect = lower value 1.01 | S. cerevisiae deletion strains, locus YNR049C, strain mso1, stronger effect = lower value 0.971 | S. cerevisiae deletion strains, locus YNR052C, strain pop2, stronger effect = lower value 1.01 | S. cerevisiae deletion strains, locus YOL006C, strain TOP1, stronger effect = lower value 1.04 | S. cerevisiae deletion strains, locus YOL012C, strain htz1 0.932 | S. cerevisiae deletion strains, locus YOL147C, strain pex11, stronger effect = lower value 1.01 | S. cerevisiae deletion strains, locus YOR001W, strain rrp6, stronger effect = lower value 1.01 | S. cerevisiae deletion strains, locus YOR061W, strain CKA2, stronger effect = lower value 1.02 | S. cerevisiae deletion strains, locus YOR069W, strain VPS5, stronger effect = lower value 1.01 | S. cerevisiae deletion strains, locus YOR070C, strain gyp1, stronger effect = lower value 0.993 | S. cerevisiae deletion strains, locus YOR080W, strain dia2, stronger effect = lower value 0.983 | S. cerevisiae deletion strains, locus YOR083W, strain WHI5, stronger effect = lower value 0.922 | S. cerevisiae deletion strains, locus YOR106W, strain vam3, stronger effect = lower value 0.982 | S. cerevisiae deletion strains, locus YOR136W, strain idh2, stronger effect = lower value 1.02 | S. cerevisiae deletion strains, locus YOR144C, strain elg1, stronger effect = lower value 1.02 | S. cerevisiae deletion strains, locus YOR184W, strain ser1, stronger effect = lower value 1.06 | S. cerevisiae deletion strains, locus YOR231W, strain MKK1, stronger effect = lower value 0.988 | S. cerevisiae deletion strains, locus YOR265W, strain rbl2, stronger effect = lower value 0.983 | S. cerevisiae deletion strains, locus YOR270C, strain vph1, stronger effect = lower value 1.03 | S. cerevisiae deletion strains, locus YOR290C, strain snf2, stronger effect = lower value 0.977 | S. cerevisiae deletion strains, locus YOR316C, strain cot1, stronger effect = lower value 1.03 | S. cerevisiae deletion strains, locus YPL051W, strain arl3, stronger effect = lower value 0.984 | S. cerevisiae deletion strains, locus YPL055C, strain LGE1, stronger effect = lower value 1 | S. cerevisiae deletion strains, locus YPL078C, strain atp4, stronger effect = lower value 0.971 | S. cerevisiae deletion strains, locus YPL106C, strain sse1, stronger effect = lower value 0.934 | S. cerevisiae deletion strains, locus YPL240C, strain hsp82, stronger effect = lower value 0.989 | S. cerevisiae deletion strains, locus YPL256C, strain CLN2, stronger effect = lower value 1 | S. cerevisiae deletion strains, locus YPR119W, strain clb2, stronger effect = lower value 1.01 | S. cerevisiae deletion strains, locus YPR141C, strain kar3, stronger effect = lower value 1.01 | S. cerevisiae deletion strains, locus YPR163C, strain tif3, stronger effect = lower value 1.02 | S. cerevisiae deletion strains, locus YPR167C, strain met16, stronger effect = lower value 1.03 | S. cerevisiae deletion strains, strain wtn01, stronger effect = lower value 1.02 | S. cerevisiae strains, strain wild type, stronger effect = lower value 1.02
